The results in this text go back to PubChem BioAssay (NCATS).

For some of these results: Entries with a potency or affinity are not part of this list. Activity calls are given as the source filed them. No rule for the calls is given here.
For efficacy in this document: 0% is about no effect.

The conditions of the first assay: Ebola virus entry assay, green fluorescence channel.
Take `C[N+](C)(C)CCOC(N)=O`: the efficacy was 12.2% (inactive).
The same measure, in the same setting: then `O=C(O)c1ccccc1OP(=O)(O)O`, with 11.4% (inactive); and `O=S(=O)(O)c1ccc2nc(-c3ccccc3)[nH]c2c1`, with -32.6% (inactive); and `CC(=O)OCC[N+](C)(C)C`, with -18% (inactive).
The same measure, in the same setting: under `O=C(O)Cn1cnnn1` stands 14.2% (inactive); under `NNC(=O)c1ccncc1`, 13.1% (inactive); under `CN(C)C(=O)COC(=O)Cc1ccc(OC(=O)c2ccc(N=C(N)N)cc2)cc1`, -14.4% (inactive).
Still for that read-out and setting: under `O=C(CO)[C@@H](O)[C@H](O)[C@@H](O)CO` stands 18.6% (inactive).
Consider `Cc1ccc2ccc(Cl)cc2n1`, for which the efficacy is 18.4% (inactive).
On the same count and under the same terms, then `O=C1OC(CN2CCOCC2)CN1/N=C/c1ccc([N+](=O)[O-])o1` (configuration not stated), with 29.1% (inactive); and `CC(=O)Nc1c(I)cc(I)c(C(=O)O)c1I`, with -9.82% (inactive).
On the same count and under the same terms, then `C=CCC1(C(C)CC)C(=O)NC(=O)NC1=O` (configuration not stated), with 14.7% (inactive); and `N#CC1(c2ccc(F)cc2)CCC(=O)CC1`, with 28.6% (inactive); and `CC(=O)Oc1ccc(C)cc1`, with 12.2% (inactive).
Take `O=C(O)CCCCCCCC(=O)O`: the efficacy is 17.2% (inactive).
Same read-out and setting: then `CCCCCCCCCCCCCCCC(=O)O`, with -6.91% (inactive); and `CCc1cccc(CC)c1NC(=O)CN(CC(=O)O)CC(=O)O`, with 15.2% (inactive).
On the same count and under the same terms, under `CCOC(=O)c1ccc(O)cc1` stands -24.8% (inactive).
The same measure, in the same setting: under `CCOC(N)=O` stands -34.6% (inactive); under `CCCCCC=CCC=CCCCCCCCC(=O)OCC`, 15.2% (inactive).
In the case of `Cc1nc2c([nH]1)c(=O)n(C)c(=O)n2Cc1ccco1`, the efficacy is 40.2% (inactive).
Still for that read-out and setting: under `COc1ccc2cc1Oc1cc3c(cc1OC)CC[N+](C)(C)[C@H]3Cc1ccc(cc1)Oc1c(OC)c(OC)cc3c1[C@@H](C2)[N+](C)(C)CC3` stands -25.2% (inactive).

For the next assay the following is noted: Ebola virus entry assay, blue channel fluorescence.
Take `CCCCCCCCCCCC(=O)[O][Sn]([CH2]CCC)([CH2]CCC)[O]C(=O)CCCCCCCCCCC`: the result was inactive.
On the same count and under the same terms, under `CC(=O)OCC1=C(C(=O)O)N2C(=O)[C@@H](NC(=O)Cc3cccs3)[C@H]2SC1` stands “inactive”.
On to `FC(F)(F)c1ccccc1-n1ccnc1`, for which the molecule was classed as inactive.
As to `CNCCCCOc1ccccc1Cc1ccccc1`, the AC50 – broadly, the midpoint of the concentration-response curve, whichever way the signal moves – is 5.62 µM (active).
Regarding `NS(=O)(=O)c1cc(-c2nn[nH]n2)c(NCc2cccs2)cc1Cl`, the result was inactive.
In the case of `CCCC(=O)OCOC(=O)C1=C(C)NC(C)=C(C(=O)OC)C1c1cccc(Cl)c1Cl` (configuration not stated), the molecule was classed as inactive.
Take `Cc1cc(NS(=O)(=O)c2ccc(N)cc2)no1`: the outcome was inactive.
Same read-out and setting: under `O=C(O)c1c(O)c(-c2ccccc2)nc2ccccc12` stands “inactive”.
As for `COc1cc(C(=O)NC2CCCNC2)cc(OC)c1OC` (configuration not stated), the molecule was classed as inactive.
As to `O=C(O)c1ccccc1C(=O)Nc1ccc(S(=O)(=O)Nc2nccs2)cc1`, the molecule was classed as inactive.
Still for that read-out and setting: under `COc1ccc2nc(SCc3ncc(C)c(OC)c3C)[nH]c2c1` stands “inactive”; under `CC(C(=O)O)c1ccc(/C=C2\CCCCC2=O)cc1` (configuration not stated), “inactive”; under `O=C(Oc1ccccc1)c1ccccc1O`, “inactive”.
As to `CC(C)Cn1cnc2c(N)nc3ccccc3c21`, the outcome was inactive.
Regarding `COc1ccc(S(=O)(=O)Nc2nnc(CC(C)C)s2)cc1`, the molecule was called inactive.
The same measure, in the same setting: then `CC[N+]1(CC)CCC(OC(=O)C(O)(c2ccccc2)c2ccccc2)C1` (configuration not stated), with “inactive”; and `C[N+](C)(C)CCOC(N)=O`, with “inactive”; and `O=C(O)c1ccccc1OP(=O)(O)O`, with “inactive”.
The same measure, in the same setting: under `O=S(=O)(O)c1ccc2nc(-c3ccccc3)[nH]c2c1` stands “inactive”.
The same measure, in the same setting: then `CC(=O)OCC[N+](C)(C)C`, with “inactive”; and `O=C(O)Cn1cnnn1`, with “inactive”; and `NNC(=O)c1ccncc1`, with “inactive”.
In the case of `CN(C)C(=O)COC(=O)Cc1ccc(OC(=O)c2ccc(N=C(N)N)cc2)cc1`, the molecule was called inactive.
Still for that read-out and setting: under `O=C(CO)[C@@H](O)[C@H](O)[C@@H](O)CO` stands “inactive”.
Still for that read-out and setting: then `Cc1ccc2ccc(Cl)cc2n1`, with “inactive”; and `O=C1OC(CN2CCOCC2)CN1/N=C/c1ccc([N+](=O)[O-])o1` (configuration not stated), with “inactive”.
Still for that read-out and setting: then `CC(=O)Nc1c(I)cc(I)c(C(=O)O)c1I`, with “inactive”; and `C=CCC1(C(C)CC)C(=O)NC(=O)NC1=O` (configuration not stated), with “inactive”; and `N#CC1(c2ccc(F)cc2)CCC(=O)CC1`, with “inactive”.
For `CC(=O)Oc1ccc(C)cc1`, the molecule was called inactive.
Still for that read-out and setting: under `O=C(O)CCCCCCCC(=O)O` stands “inactive”; under `CCCCCCCCCCCCCCCC(=O)O`, “inactive”.
On the same count and under the same terms, under `CCc1cccc(CC)c1NC(=O)CN(CC(=O)O)CC(=O)O` stands “inactive”.
The same measure, in the same setting: then `CCOC(=O)c1ccc(O)cc1`, with “inactive”.
As to `CCOC(N)=O`, the molecule was called inactive.
On the same count and under the same terms, then `CCCCCC=CCC=CCCCCCCCC(=O)OCC`, with “inactive”; and `Cc1nc2c([nH]1)c(=O)n(C)c(=O)n2Cc1ccco1`, with “inactive”; and `COc1ccc2cc1Oc1cc3c(cc1OC)CC[N+](C)(C)[C@H]3Cc1ccc(cc1)Oc1c(OC)c(OC)cc3c1[C@@H](C2)[N+](C)(C)CC3`, with “inactive”.

The conditions of a further assay: Ebola virus entry assay, green channel fluorescence.
Regarding `CCCCCCCCCCCC(=O)[O][Sn]([CH2]CCC)([CH2]CCC)[O]C(=O)CCCCCCCCCCC`, the call was inactive.
The same measure, in the same setting: then `CC(=O)OCC1=C(C(=O)O)N2C(=O)[C@@H](NC(=O)Cc3cccs3)[C@H]2SC1`, with “inactive”.
Same read-out and setting: under `FC(F)(F)c1ccccc1-n1ccnc1` stands “inactive”.
For the molecule `NS(=O)(=O)c1cc(-c2nn[nH]n2)c(NCc2cccs2)cc1Cl`, the outcome was inactive.
Same read-out and setting: under `CCCC(=O)OCOC(=O)C1=C(C)NC(C)=C(C(=O)OC)C1c1cccc(Cl)c1Cl` (configuration not stated) stands “inactive”; under `Cc1cc(NS(=O)(=O)c2ccc(N)cc2)no1`, “inactive”; under `O=C(O)c1c(O)c(-c2ccccc2)nc2ccccc12`, “inactive”.
Still for that read-out and setting: under `COc1cc(C(=O)NC2CCCNC2)cc(OC)c1OC` (configuration not stated) stands “inactive”; under `O=C(O)c1ccccc1C(=O)Nc1ccc(S(=O)(=O)Nc2nccs2)cc1`, “inactive”.
Regarding `COc1ccc2nc(SCc3ncc(C)c(OC)c3C)[nH]c2c1`, the result was inactive.
As to `CC(C(=O)O)c1ccc(/C=C2\CCCCC2=O)cc1` (configuration not stated), the result was inactive.
Same read-out and setting: under `O=C(Oc1ccccc1)c1ccccc1O` stands “inactive”.
On to `CC(C)Cn1cnc2c(N)nc3ccccc3c21`, for which the molecule was called inactive.
Same read-out and setting: under `COc1ccc(S(=O)(=O)Nc2nnc(CC(C)C)s2)cc1` stands “inactive”; under `CC[N+]1(CC)CCC(OC(=O)C(O)(c2ccccc2)c2ccccc2)C1` (configuration not stated), “inactive”.
`C[N+](C)(C)CCOC(N)=O`: the molecule was called inactive.
Still for that read-out and setting: then `O=C(O)c1ccccc1OP(=O)(O)O`, with “inactive”; and `O=S(=O)(O)c1ccc2nc(-c3ccccc3)[nH]c2c1`, with “inactive”.
As for `CC(=O)OCC[N+](C)(C)C`, the molecule was classed as inactive.
On the same count and under the same terms, then `O=C(O)Cn1cnnn1`, with “inactive”; and `NNC(=O)c1ccncc1`, with “inactive”; and `CN(C)C(=O)COC(=O)Cc1ccc(OC(=O)c2ccc(N=C(N)N)cc2)cc1`, with “inactive”.
`O=C(CO)[C@@H](O)[C@H](O)[C@@H](O)CO`: the molecule was classed as inactive.
`Cc1ccc2ccc(Cl)cc2n1`: the molecule was classed as inactive.
The same measure, in the same setting: under `O=C1OC(CN2CCOCC2)CN1/N=C/c1ccc([N+](=O)[O-])o1` (configuration not stated) stands “inactive”; under `CC(=O)Nc1c(I)cc(I)c(C(=O)O)c1I`, “inactive”; under `C=CCC1(C(C)CC)C(=O)NC(=O)NC1=O` (configuration not stated), “inactive”.
On the same count and under the same terms, under `N#CC1(c2ccc(F)cc2)CCC(=O)CC1` stands “inactive”; under `CC(=O)Oc1ccc(C)cc1`, “inactive”; under `O=C(O)CCCCCCCC(=O)O`, “inactive”.
Still for that read-out and setting: under `CCCCCCCCCCCCCCCC(=O)O` stands “inactive”; under `CCc1cccc(CC)c1NC(=O)CN(CC(=O)O)CC(=O)O`, “inactive”; under `CCOC(=O)c1ccc(O)cc1`, “inactive”.
With `CCOC(N)=O`, the outcome was inactive.
Still for that read-out and setting: under `CCCCCC=CCC=CCCCCCCCC(=O)OCC` stands “inactive”.
For the molecule `Cc1nc2c([nH]1)c(=O)n(C)c(=O)n2Cc1ccco1`, the outcome was inactive.
Still for that read-out and setting: then `COc1ccc2cc1Oc1cc3c(cc1OC)CC[N+](C)(C)[C@H]3Cc1ccc(cc1)Oc1c(OC)c(OC)cc3c1[C@@H](C2)[N+](C)(C)CC3`, with “inactive”.
